This assay can be described thus: basal RPMI8226 mitochondrial membrane potential changes, profiling panel, cell-based, JC-1 fluorescence, 24 h, 100 nL compound (AID 1169). Also: test concentration not given here. The following applies: RPMI8226 myeloma, JC-1 mitochondrial potential fluorescence, higher = more signal.
`C=C(/C(=C/C[C@H](OC(C)=O)c1ccc(CO)o1)c1cc(C(=O)OC)ccc1OC)C(C)C` registered a z-score of 0.104.
`COC(=O)[C@@]1(Cc2ccccc2)N=C(c2ccc(OCCCO)cc2)O[C@H]1c1ccccc1` gave a z-score of -1.1.
The value for `CC(C)C[C@@H]1NC(=O)[C@@H]2C[C@H](C(=O)NCc3ccc(F)cc3)[C@H](c3cccc(OCCO)c3)N2C1=O` was -0.0212; that for `O=C1c2ccccc2[C@](Cc2ccccc2I)(C(=O)NCCN2CCOCC2)[C@H](c2ccc(CO)cc2)N1C1CCCCC1` was -0.385; that for `O=C1c2ccccc2[C@](Cc2ccccc2I)(C(=O)NCCN2CCOCC2)[C@H](c2ccc(CO)cc2)N1Cc1ccccc1Cl` was -0.273.
As for `CC(C)C(=C=CC[C@@H](O)c1ccc(OCCO)cc1)C[C@@H](O)COCc1ccccc1`, the figure is -0.147.
On to `COC(=O)[C@]1(CCC(=O)OC(C)(C)C)N=C(c2ccc(OCCCO)cc2)O[C@@H]1c1ccccc1CN=[N+]=[N-]`, for which the z-score is -1.16.
The value for `NC(=O)NCC#Cc1ccc2c(c1)[C@]1(C(=O)N2)[C@H](c2ccccc2OCCO)N2[C@H](c3ccccc3)[C@H](c3ccccc3)OC(=O)[C@H]2[C@@H]1C(=O)Nc1nc2ccccc2s1` was -0.885; that for `C=CCC(OC(C)=O)[C@@H]1[C@@H](N(Cc2ccc(-c3ccccc3)cc2)C(=O)Cc2ccc(OC)cc2)c2cc(OCCCO)ccc2N1C(=O)Cc1ccc2ccccc2c1` (stereo partly drawn) was 0.158; that for `C=C(CCCC)C(=O)CC[C@@H](OC(=O)c1ccccc1-c1ccccc1C(=O)O)c1ccc(OCCO)cc1` was -0.659.
The value for `CCCC[C@@H]1C[C@H]1[C@@H](NC(=O)c1ccco1)c1ccccc1C(F)(F)F` was -0.583; that for `CCOC(=O)C[C@H]1[C@H](OC(=O)c2cc3ccccc3oc2=O)[C@@H](NC(=O)c2ccccc2)c2cc(OCCCO)ccc2N1C(=O)c1ccc2ccccc2n1` was -0.311; that for `CCN(CC)c1ccc(N2CC=CC34O[C@@H]5C=CCCOC(=O)C5[C@H]3C(=O)N(CCCCCCO)[C@@H]4C2=O)cc1` (stereo partly drawn) was -0.197.
Molecule `COC(=O)[C@@]1(Cc2ccccc2)[C@H]2c3cc(C(=O)N(C)C)n(Cc4ccsc4Br)c3C[C@H]2CN1C(=O)c1ccccc1` showed a z-score of -0.776.
`COCCOC(=O)N1C(=O)[C@@]2(c3ccccc31)[C@H](c1ccccc1OCCO)N1[C@H](c3ccccc3)[C@H](c3ccccc3)OC(=O)[C@H]1[C@@H]2C(=O)N1CCN(c2ncccn2)CC1` registered a z-score of -0.929.
Consider `O[C@@H](Cc1ccccc1)[C@H]1C2C=CCCC=C2CN1Cc1cccc(Cl)c1` (stereo partly drawn), for which the z-score was -0.771.
`COc1cc2c(cc1OC)CN(C(=O)[C@@H]1[C@H]3C(=O)O[C@H](c4ccccc4)[C@H](c4ccccc4)N3[C@H](c3ccccc3OCCO)[C@@]13C(=O)Nc1ccc(C#CCCO)cc13)CC2` displayed a z-score of -1.21.
As for `Cc1ccc(S[C@]2(C(=O)O)CC(=O)N(C(C)C)[C@@H]2c2ccc(CO)cc2I)cc1`, the figure is -0.527.
For `O=C1O[C@H](c2ccccc2)[C@H](c2ccccc2)N2[C@H]1[C@@H](C(=O)N1CCCCCCC1)[C@]1(C(=O)Nc3ccc(C#CCCO)cc31)[C@H]2c1ccccc1OCCO`, the z-score is -1.3.
For `C=CCNC(=O)[C@@H]1[C@H]2C(=O)O[C@H](c3ccccc3)[C@H](c3ccccc3)N2[C@H](c2ccc(O)cc2)[C@@]12C(=O)N(C(=O)OCCOC)c1ccc(C#CCNC(N)=O)cc12`, the z-score came out at 0.383.
In turn, `O=C(c1ccccc1)N1C(=O)[C@@]2(Cc3ccccc31)N=C(c1ccc(OCCCO)cc1)O[C@H]2c1ccccc1` showed a z-score of -1.19.
For `C=C(/C(=C/C[C@H](OC(C)=O)c1ccccc1OCCO)c1cnc2ccccc2c1)C(C)C`, the z-score came to 0.251.
For the molecule `CC(C)C(CO)N1C(=O)[C@@H]2C3C(=O)OCCC/C=C\[C@H]3OC23C=CCN(CCN2CCOCC2)C(=O)[C@@H]13` (stereo partly drawn), the z-score is -0.759.
As for `CCCC[C@H]1OB(O)C[C@H]2C1=C(COC)C[C@H]1C(=O)N(C)C(=O)[C@H]12`, the figure is -0.528; as for `COC(=O)[C@@]1(Cc2ccc(F)cc2)[C@H]2c3cc(C(=O)N(C)C)n(Cc4ccc(Cl)c(C(F)(F)F)c4)c3C[C@H]2CN1C(=O)c1ccccc1`, -0.854.
`COc1ccc(CCNC(=O)[C@@]2(Sc3ccc(C)cc3)CC(=O)N(C3Cc4ccccc4C3)[C@@H]2c2ccc(CO)cc2I)cc1` gave a z-score of -0.597.
`CCCC[C@H]1OB(O)C[C@H]2C1=C(COC)Cn1c(=O)n(-c3ccccc3)c(=O)n12` displayed a z-score of 0.454.
As for `CN(C)CCCCCCNC(=O)[C@@H]1C[C@@H]2C(=O)N[C@@H](Cc3ccccc3)C(=O)N2[C@@H]1c1ccc(O)cc1`, the figure is -0.00023.
